# Screens (PubChem BioAssay)
# Rows were chosen to be rich in hits. Some 7.6% of all compounds tested hit in one or more screens of this group.
# ELG1 repair inh = blocks ELG1-dependent DNA repair in HEK293T cells. HEK293T ELG1-luciferase reporter, luminescence, 16 h; DNA damage induced by 5-fluorouridine. Potency, µM (series often up to 46.1 µM), actives largely listed as inhibitors. hit rate 2.3% among 330,000; further: nearly all actives have a fitted effect of over 55% in size
#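 Overnight (16 hr) co-exposure of 2,000 cells/well to 5-fluorouridine and compound at 37 °C preceded detection. Luciferase was quantified via ONE-Glo luminescence; loss of signal denotes inhibition.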
# BRCA1 expr up = increases BRCA1 expression; MCF7-BRCA1-FFLuc reporter, luminescence, 48 h; response scale: scaled: vehicle 0%, 10 µM genistein 100%; Potency, µM (titrated, usually from 46.1 µM), usual class: activators; hit rate 1.1% among 380,000; AID 624202; further: nearly all actives have a fitted effect of over 80% in size
#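 48 h compound treatment of MCF7-BRCA1-FFLuc cells (phenol-red free MEM, 37 °C), then 15 min with luciferase substrate and luminescence imaging.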
# Gal4-VP16 FLuc = counter-screen for ROR gamma inhibitors: Gal4-VP16 reporter. Drosophila S2 Gal4-VP16 UAS-luciferase, luminescence, 20 h. hit rate 3.5% among 310,000. Potency, µM (series often up to 53.6 µM), hits mostly inhibitors;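 further: Gal4-VP16 expression switched on by copper sulfate through the metallothionein promoter; nearly all actives have a fitted effect of over 50% in size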
# Giardia killer = kills Giardia lamblia; AID 540267; Giardia lamblia trophozoite viability; activity change, % at 7.66 µM, hits read low; hit rate 0.15% among 340,000; in the data active means activity change below about -80%; inconclusive means between about -30% and that limit;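 further: parasites exposed to compound for two days anaerobically before the ATP read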
#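 Viability, read as ATP luminescence: trophozoites at 100 cells/well, compound added, 48 hrs anaerobic at 37 deg C, then 15-30 min room-temperature development before reading.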
# p53 reactivation = restores transcriptional activity of mutant p53. H1299 p53-A138V BP100-luciferase reporter, luminescence, 24 h. Potency, µM (highest dose often 92.2 µM), hits mostly activators. hit rate 0.063% among 320,000; further: nearly all actives have a fitted effect of over 45% in size
#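 p53-null H1299 cells stably carrying temperature-sensitive p53-A138V and a BP100-luciferase reporter were pinned with compounds (4-point, 1:5 series) and held 24 hrs at 37 deg C. Luminescence was read 10 min after detection reagent.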
# RORgamma inh = inhibitors of mouse ROR gamma transcriptional activity | hit rate 5.4% among 310,000 | Potency, µM (series often up to 53.6 µM), usual class: inhibitors | P51450 | Drosophila S2 Gal4-RORgamma UAS-luciferase reporter, 20 h | AID 2551; further: nearly all actives have a fitted effect of over 60% in size
# Target sequence (P51450 whole entry, looked up, the tested form may be a part): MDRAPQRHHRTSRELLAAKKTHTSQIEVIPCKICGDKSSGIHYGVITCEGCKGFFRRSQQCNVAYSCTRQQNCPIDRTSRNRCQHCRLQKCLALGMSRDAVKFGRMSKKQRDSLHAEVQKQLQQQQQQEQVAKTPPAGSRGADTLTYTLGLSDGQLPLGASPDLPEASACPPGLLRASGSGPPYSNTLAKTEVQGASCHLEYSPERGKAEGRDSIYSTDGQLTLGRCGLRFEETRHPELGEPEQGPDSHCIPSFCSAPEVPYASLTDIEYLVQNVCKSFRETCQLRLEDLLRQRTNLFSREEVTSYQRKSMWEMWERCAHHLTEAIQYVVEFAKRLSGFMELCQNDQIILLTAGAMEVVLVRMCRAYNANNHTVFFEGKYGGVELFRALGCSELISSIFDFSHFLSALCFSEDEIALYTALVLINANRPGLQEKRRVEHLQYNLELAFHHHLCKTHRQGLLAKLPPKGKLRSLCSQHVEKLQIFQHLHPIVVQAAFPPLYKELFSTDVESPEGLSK
#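 Drosophila S2 cells stably expressing Gal4-DBD/mouse RORγ fusion under metallothionein promoter plus UAS-luciferase; compound 1 h, then 700 uM CuSO4 induction for 20 h at ambient temperature; inhibition read as reduced luminescence.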
# A number is an active result; i = inactive; ? = inconclusive; nt = no result shown; ! = a repeat was not active; [ ] = dose if it differs, or a comment. Unless noted, the call rests on the fitted dose curve; in most records, active means well fitted curve in the direction sought with a large enough effect; inconclusive means small, poorly fitted or top-dose-only effect, or another doubt; inactive means no such curve, though single readings can be large; an effect the other way counts as inactive or inconclusive.
SMILES,ELG1 repair inh,BRCA1 expr up,Gal4-VP16 FLuc,Giardia killer,p53 reactivation,RORgamma inh
O=C(O)COc1ccc(Nc2ccccc2)cc1,i,i,i,i,i,i
O=C(c1cccc(S(=O)(=O)Nc2ccccc2Cl)c1)N1CCCCCC1,i,i,nt,i,i,nt
Cn1cccc1/C=N/NC(=O)Cc1ccccc1,i,i,i,i,i,i
O=C(c1cccs1)N1CCN(c2nc3ccccc3s2)CC1,i,i,i,i,i,?
Cc1cccc(C(=O)NNS(=O)(=O)c2ccccc2[N+](=O)[O-])c1,i,i,i,i,i,i
COc1ccc(OCC(=O)N2N=C(C)CC2(O)C(F)(F)F)cc1 (stereo not given),i,i,?,i,i,6.3µM
CCOC(=O)Cc1csc(NC(=S)NC(=O)c2ccc(C)cc2)n1,?,i,8.9µM,?,i,5µM
C=CC[C@H](CC(=O)N(CCO)Cc1ccccc1)C(=O)N[C@@H](COC(=O)[C@H](CC=C)CC(=O)OC(C)(C)C)Cc1c[nH]c2ccccc12,23µM,i,nt,i,i,nt
CC1CCCCN1C(=O)c1cc(-c2ccc(Cl)c(Cl)c2)on1 (stereo not given),?,5.6µM,i,i,?,i
Cc1ccc(-c2nnc(-c3cccnc3)o2)cc1,?,4.5µM,i,i,?,i
CCC(CC)NC(=O)COC(=O)c1ccc(NS(=O)(=O)c2ccc3c(c2)OCCO3)cc1,i,i,i,i,i,i
CCCn1c(CNC(=O)c2ccccc2)nc2ccccc21,i,i,i,i,i,10µM
CCC(=O)Nc1cccc(NC(=O)c2cccc([N+](=O)[O-])c2C)c1,23.1µM,i,?,i,i,i
O=C(CSc1nncs1)Nc1ccc2c(c1)OCCO2,?,i,i,i,i,i
Cc1ccc(SCCNC(=O)c2ccc(C)c(S(=O)(=O)Nc3ccccc3C)c2)cc1,2.9µM,i,i,i,i,?
COc1ccc(O)c(/C=N/Nc2nc(Nc3ccccc3)nc(-n3nc(C)cc3C)n2)c1,2.6µM,i,0.63µM,i,i,0.63µM
Fc1ccccc1-c1n[nH]c(=S)n1CC1CCCO1 (stereo not given),i,i,i,i,i,11µM
Cc1cc(C(F)(F)F)nn1CC(=O)Nc1cccnc1,i,i,i,i,i,i
CCCCn1nnnc1SCC(=O)Nc1ccc2c(c1)OCO2,i,i,i,i,i,i
CC(C)C(=O)Nc1nnc(-c2ccccc2)o1,?,i,?,i,i,?
O=C(N/N=C/C(Br)=C/c1ccccc1)C(O)c1ccccc1 (stereo not given),?,i,?,i,?,?
CN(C(=O)c1ccc(Br)cc1)C1CCS(=O)(=O)C1 (stereo not given),?,i,nt,i,i,nt
Cc1cc(C)c2c(NC(=S)Nc3ccccc3)n[nH]c2n1,i,i,3.16µM,i,i,1.12µM
COc1ccc(S(=O)(=O)N(C)c2ccc(C(=O)N3CCN(c4ccccc4)CC3)cc2)cc1OC,13µM,i,i,i,i,i
Cc1cccc(C)c1NC(=O)c1ccc(-c2ccc(Cl)cc2Cl)o1,13µM,i,i,i,i,i
SMILES,ELG1 repair inh,BRCA1 expr up,Gal4-VP16 FLuc,Giardia killer,p53 reactivation,RORgamma inh
S=c1[nH]cnc2sc(-c3ccccc3)cc12,?,11µM,4.5µM,i,i,1.4µM
O=C(NC(=S)Nc1ccccc1Br)C1CCC1,i,i,5.01µM,i,i,3.16µM
CC(CC(=O)Nc1nc2ccccc2[nH]1)c1ccccc1 (stereo not given),?,i,4.5µM,i,?,?
O=C(NC1CCCCC1)c1cc(-c2ccccc2O)on1,?,2µM,i,i,?,i
CCn1ccnc1CN(C)Cc1cn(-c2cccc(C)c2)nc1-c1cccc(F)c1,?,i,15.8µM,i,i,1.58µM
C/C(=N\NC(=O)c1ccc(Cl)cc1)c1ccc(Br)s1,?,i,1.1µM,i,i,0.35µM
CCOc1ccc(C(=O)Nc2ccc(-c3nc4ccccc4[nH]3)cc2)cc1[N+](=O)[O-],?,3.2µM!,?,i,i,i
O=C(Nc1ccccc1N1CCOCC1)C1CCN(S(=O)(=O)c2ccc(Cl)cc2)CC1,i,i,i,i,i,i
CCc1cc2c(COC(=O)c3cc(S(=O)(=O)N4CCOCC4)ccc3F)cc(=O)oc2cc1O,?,i,nt,i,i,nt
Cc1cccc(OCc2nnc(SCC(=O)c3ccccc3)o2)c1,i,i,i,i,i,?
CC(C)OCCCNC(=S)Nc1ccc(S(N)(=O)=O)cc1,i,i,35µM,i,i,i
COc1ccc(CN(Cc2cc3cccc(C)c3n3nnnc23)C(=O)N2CCOCC2)cc1,i,i,i,i,i,i
Cc1ccc(CNC(=O)c2cccc3c2C(=O)c2ccc(N4CCCCC4)cc2S3(=O)=O)cc1,?,i,nt,i,i,nt
CN(C)CCN(C(=O)C1CCCCC1)c1nc2cc3c(cc2s1)OCCO3,nt,11.2µM,nt,nt,nt,nt
O=C(NNS(=O)(=O)c1ccccc1F)c1cccc(S(=O)(=O)N2CCOCC2)c1,i,i,i,i,i,i[10 µM]
CCOC(=O)c1cc2ccc3ccccc3c2s1,?,i,i,i,25.1µM,?
CN(C)c1ncnc2c1ncn2[C@H]1CN(CCN2CCOCC2)C[C@@H](CO)O1,nt,i,nt,nt,nt,nt
Cc1ccc(NC(=S)N2CCN(CCN3C(=O)c4cccc5cccc(c45)C3=O)CC2)cc1,?,i,?,i,i,7.08µM
CC1(C)OC2C(CO)OC(n3cnc4c(=S)nc[nH]c43)C2O1 (stereo not given),?,i,i,i,i,i
COc1cccc(C(=O)NNC(=O)C(=O)Nc2ccc(OC)cc2OC)c1,i,i,i,i,i,14µM
Clc1ccc(-c2csc(NNC3=NCCCCC3)n2)cc1,?,i,?,i,i,5.6µM
O=C(CCNS(=O)(=O)c1ccc2c(c1)CCN2C(=O)C1CC1)N1CCN(c2cccc(C(F)(F)F)c2)CC1,nt,i,nt,nt,nt,nt
Cn1c(=O)c2c(nc(N/N=C/c3cccs3)n2Cc2ccccc2)n(C)c1=O,6.51µM,i,?,i,i,?
COc1ccc2nc(NNC(=O)COc3ccccc3)sc2c1,?,i,i,i,i,7.1µM
CCOc1ccccc1C(=S)NC1CCCCC1,i,i,?,i,i,10µM
Cc1c(-c2ccccn2)c(=O)[nH]n1-c1ccc(F)cc1,?,i,?,i,i,6.3µM
CS(=O)(=O)N1CCc2cc(C(=O)NC3CC3)ccc21,i,i,i,i,i,i
CCCS(=O)(=O)c1cnc(C2COc3ccccc3O2)nc1N (stereo not given),?,i,1.3µM,i,i,0.63µM
CC[C@@H](C)C(NC(=O)OC(C)(C)C)c1cn([C@@H](CCCCNC(=O)OC(C)(C)C)C(=O)N2CCN(C(=O)OC(C)(C)C)CC2)nn1 (stereo not given in full),i,i,i,i,i,i
